Results reported in PubChem BioAssay (NCATS).
Several values for one entry are separate records, joined by “and”; a condition that tells them apart may be missing. Equal entries are not always repeated. Records with an inconclusive call do not appear. A number with no mark means an inactive call. Activity calls are given as the source filed them. Calls follow the shape of the dose curve; as a rule, active = well fitted curve in the direction sought with a large enough effect; inconclusive = small, poorly fitted or top-dose-only effect, or another doubt; inactive = no such curve, though single readings can be large; an effect the other way counts as inactive or inconclusive.

Target: Papain (Carica papaya) (UniProt P00784)
Experiment: Primary qHTS assay for inhibitors of the protease papain (AID 1645873);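 also: papain turnover of Z-FR-AMC read as the AMC fluorescence gain over 10 min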
Conditions: papain Z-FR-AMC cleavage, AMC fluorescence; series mostly up to 49.8 µM; activity change, negative = inhibition: at the top concentration
% is scaled to controls: 0 for no effect and ±100 for the full control effect.

Sequence of Papain (Carica papaya) (P00784 whole entry, looked up): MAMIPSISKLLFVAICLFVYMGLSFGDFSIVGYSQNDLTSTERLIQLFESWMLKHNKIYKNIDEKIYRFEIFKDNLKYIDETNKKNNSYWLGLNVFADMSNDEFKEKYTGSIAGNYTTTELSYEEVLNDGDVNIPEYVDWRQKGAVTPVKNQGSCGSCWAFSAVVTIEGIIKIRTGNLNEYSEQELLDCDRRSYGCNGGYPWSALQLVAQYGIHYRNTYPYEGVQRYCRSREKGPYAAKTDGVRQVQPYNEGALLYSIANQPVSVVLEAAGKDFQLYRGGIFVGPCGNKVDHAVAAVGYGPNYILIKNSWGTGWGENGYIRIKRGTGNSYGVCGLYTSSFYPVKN

| SMILES | activity change, negative = inhibition |
| --- | --- |
| Clc1ccc(C(c2ccc(Cl)cc2)n2cc[n+](CC(OCc3ccc(Cl)cc3Cl)c3ccc(Cl)cc3Cl)c2)cc1 (stereo not drawn) | 40.3% |
| COC(=O)[C@@H]1[C@H]2C[C@H]3c4[nH]c5ccccc5c4CCN3C[C@@H]2CC[C@@H]1O | -25.5% |
| CC1(C)CCC2=C(O1)c1ccccc1C(=O)C2=O | 28.4% |
| COc1cccc(-c2cc(=O)c3ccccc3o2)c1N | -16.8% |

Tested on: not listed separately
Experiment: Primary qHTS for inhibitors of nuclear receptor binding SET domain protein 2 (NSD2) in an isogenic RCH-ACV NSD2 p.E1099K mutant (9B) (AID 1645876); also: nearly all actives have a fitted effect of over 70% in size; also: potency is read from the fitted curve at half-maximal effect
Conditions: RCH-ACV (leukaemia line) NSD2 E1099K (9B) viability, CellTiter-Glo, 72 h; series mostly up to 44.9 µM; activity change, negative = viability loss: at the top concentration

| SMILES | activity change, negative = viability loss | Potency |
| --- | --- | --- |
| Cn1c(N2CCCCS2(=O)=O)nc(C(=O)NCc2ccc(F)cc2)c(O)c1=O | -1.28% |  |
| CO[C@@H](C(=O)N1Cc2[nH]nc(NC(=O)c3ccc(N4CCN(C)CC4)cc3)c2C1)c1ccccc1 |  | 73.1 nM (active) and 118 nM (active) |
| COc1cc(Nc2ncc(F)c(Nc3ccc4c(n3)NC(=O)C(C)(C)O4)n2)cc(OC)c1OC |  | 817 nM (active) and 4.61 µM (active) |
| Clc1ccc(C(c2ccc(Cl)cc2)n2cc[n+](CC(OCc3ccc(Cl)cc3Cl)c3ccc(Cl)cc3Cl)c2)cc1 (stereo not drawn) |  | 5.25 µM (active) |
| COC(=O)[C@@H]1[C@H]2C[C@H]3c4[nH]c5ccccc5c4CCN3C[C@@H]2CC[C@@H]1O | 0.776% |  |
| CC(C)C(C)C=CC(C)C1CCC2C3=CC=C4CC(O)CCC4(C)C3CCC21C (stereo not drawn) | 1.14% |  |
| O=C(NC1CCOCC1)c1ccc(-c2cc(-c3cn[nH]c3-c3ccccn3)ccn2)cc1 | -3.25% |  |
| Cc1ccc(Nc2cc(-c3cccc(N4C(=O)c5ccccc5C4=O)c3)ncn2)cc1NS(C)(=O)=O |  | 16.6 µM (active) |
| NC(=O)c1cccc(-c2cc(Nc3ccc(OC(F)(F)F)cc3)ncn2)c1 |  | 20.5 µM (active) and 14.8 µM (active) |
